Source: PubChem BioAssay (National Center for Advancing Translational Sciences (NCATS))
EPAC2 ant val: validation of human EPAC2 antagonists | 1.7% of 16,000 active | EPAC2 Rap1B BODIPY-GDP exchange, fluorescence | AID 1645886 | Potency, µM (top dose mostly 112 µM), for the others: at the top dose activity, negative = inhibition, actives largely listed as inhibitors;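 also: 100% = activation by cAMP agonist control; nearly all actives have a fitted effect of over 40% in size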
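Normalized against a 6.5 mM cAMP agonist control, compounds were tested on 100 nM EPAC2 exchanging Rap1B-bound BODIPY-GDP (250 nM) for 50 uM GDP. Fluorescence drop (ex 480, em 540 nm) was tracked at room temperature over 30 min at 5-min intervals.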
EPAC1 ag val: validation of human EPAC1 agonists. 1% of 16,000 active. O95398. EPAC1 Rap1b BODIPY-GDP exchange, fluorescence. Potency, µM, without a hit: max response, positive = active, hits mostly activators; also: nearly all actives have a fitted effect of over 70% in size
Numbers without * were called inactive; i = inactive; ? = inconclusive; ! = not active in a repeat; [ ] = remark or other dose. Compounds with a hit are over-represented: about 2.9% of the library has one in this group of screens. Calls follow the shape of the dose curve; as a rule, active = well fitted curve in the direction sought with a large enough effect; inconclusive = small, poorly fitted or top-dose-only effect, or another doubt; inactive = no such curve, though single readings can be large; an effect the other way counts as inactive or inconclusive. Unless noted, % is scaled to controls: 0 for no effect and ±100 for the full control effect; potency is read from the fitted curve at half-maximal effect.

SMILES	EPAC2 ant val	EPAC1 ag val
COC(=O)C1=C(C)NC(C)=C(C(=O)OCCSc2ccccc2)[C@@H]1C	?	17%
CC(=O)N1CCC2(CCCN(C(c3ccccc3)c3ccccc3)C2)CC1	32µM*	-25%
O=C(O)c1cc(O)c2c(c1)[C@H]([C@H]1c3cc(C(=O)O)cc(O)c3C(=O)c3c(O[C@@H]4O[C@H](CO)[C@@H](O)[C@H](O)[C@H]4O)cccc31)c1cccc(O[C@@H]3O[C@H](CO)[C@@H](O)[C@H](O)[C@H]3O)c1C2=O	79µM*	?
C[C@@H](O[C@H]1OCCN(Cc2n[nH]c(=O)[nH]2)[C@@H]1c1ccc(F)cc1)c1cc(C(F)(F)F)cc(C(F)(F)F)c1	50µM*	-60%
COc1ccccc1C(=O)N(Cc1cc2cccc(C)c2nc1N1CCC(O)CC1)C1CC1	-12%	4%
Cc1c(N)nc([C@H](CC(N)=O)NC[C@H](N)C(N)=O)nc1C(=O)N[C@H](C(=O)N[C@H](C)[C@@H](O)[C@H](C)C(=O)N[C@H](C(=O)NCCc1nc(-c2nc(C(=O)NCCCCN=C(N)N)cs2)cs1)[C@@H](C)O)[C@@H](O[C@@H]1O[C@@H](CO)[C@@H](O)[C@H](O)[C@@H]1O[C@H]1O[C@H](CO)[C@@H](O)[C@H](OC(N)=O)[C@@H]1O)c1cnc[nH]1	9%	5%
CCOC(=O)C1=C(C)NC(C)=C(C(=O)OC)[C@H]1c1cccc([N+](=O)[O-])c1	18µM*	15%
O=C(O)c1ccccc1Nc1ccccc1	-11%	-2%
COC(=O)c1ccccc1NS(C)(=O)=O	?	-34%
COc1cccc(Cn2c(=O)c(-c3ccccc3)nc3cnc(N4CCN(C)CC4)nc32)c1	-12%	-54%
OCC(S)CS (centres undefined)	-16%	12%
COCCn1c(=O)cnc2cnc(Oc3cccc(Cl)c3)nc21	-10%	-14%
CN(C)c1ncc2nc(-c3ccc(F)cc3)c(=O)n(CCc3ccccc3)c2n1	-3%	-38%
Oc1c(Cl)cc(Cl)cc1Sc1cc(Cl)cc(Cl)c1O	56µM*	-9%
COc1cc(-c2c(-c3ccc4c(c3)OCO4)noc2-c2ccsc2)ccc1F	?	25%
COC(=O)C1=C(C)NC(C)=C([N+](=O)[O-])[C@H]1c1ccccc1C(F)(F)F	50µM*	-15%
COc1ccc(CN2CCC3(CC2)c2ccccc2[C@@H](NC(=O)c2ccccc2)[C@@H]3O)cc1O	9%	14%
C[C@@]12C(=O)OC(=O)[C@@]1(C)[C@@H]1CC[C@@H]2O1	56µM*	-12%
COc1cc(-c2coc3cc(OCc4ccccc4)c(OC)c(O)c3c2=O)cc(O)c1OC	-18%	112µM*
COc1ccc(CNc2ncncc2-c2cccnc2)c(OC)c1	-32%	8%
CC[C@]1(c2ncc[nH]2)Cc2ccccc2O1	16µM*	6%
CC(C)C[C@H](CO)N(Cc1ccccc1)S(=O)(=O)N(Cc1ccccc1)[C@@H](CO)CC(C)C	?	-74%
COc1ccccc1CNc1ccnc(-c2cccc(C#N)c2)n1	?	5%
Nc1c2ccccc2nc2ccccc12 (tested in a mixture with another compound)	79µM*	1%
Nc1ncnc2c1nc(Br)n2[C@@H]1O[C@H]2COP(=O)(O)O[C@@H]2[C@@H]1O	1.3µM*	?
SMILES	EPAC2 ant val	EPAC1 ag val
O=C(O)C1=CC(=C(c2ccc(O)c(C(=O)O)c2)c2ccc(O)c(C(=O)O)c2)C=CC1=O	40µM*!	?
CC(C)(C)NC(=O)[C@H]1CN(Cc2cccnc2)CCN1C[C@@H](O)C[C@@H](Cc1ccccc1)C(=O)N[C@H]1c2ccccc2C[C@H]1O	25µM*	-54%
CCC(C)C(=O)OC1CC(C)C=C2C=CC(C)C(CCC3CC(O)CC(=O)O3)C21 (centres undefined)	2%	-16%
O=c1c(CCc2ccccc2)nc2cnc(N3CCOCC3)nc2n1Cc1cccs1	0%	-1%
CCCCCCCCCCCCCCCC[n+]1ccc(C)c2ccccc21	-48%	-84%
CC(C)(C)NC(=O)[C@@H]1C[C@@H]2CCCC[C@@H]2CN1C[C@@H](O)[C@H](Cc1ccccc1)NC(=O)[C@H](CC(N)=O)NC(=O)c1ccc2ccccc2n1	?	-43%
O=c1oc2c(O)c(O)cc3c(=O)oc4c(O)c(O)cc1c4c23	i	79µM*!
OC1(c2cccnc2)CCN(Cc2ccc3c(c2)CN(Cc2cc4ccccc4s2)CCO3)CC1	-43%	?
O=C1CCCCN1CCC(=O)N1CCOc2ccc(C(O)C3CCCCC3)cc2C1 (centres undefined)	?	-27%
CC[N+](CC)(CC)c1ccc(/C=C/c2ccnc3ccccc23)cc1	?	-58%
CCc1cc(C(=O)NCC2Cc3cc(C)cc(-c4cc(C(C)=O)ccc4F)c3O2)n(C)n1 (centres undefined)	?	1%
CC(=O)N[C@@H](CC(=O)N[C@@H](CCC(=O)O)C(=O)O)C(=O)O	-7%	-14%
CCCC(=O)OC[C@@H](OC(=O)CCC)[C@@H](OC(=O)CCC)[C@H](Cn1c2nc(=O)[nH]c(=O)c-2nc2cc(C)c(C)cc21)OC(=O)CCC	119%	?
Cc1noc(C)c1-c1nc(N2CCOCC2)c2ccccc2n1	2%	-31%
CCCCCCCCCCCCCCCC[n+]1ccc(/C=C/c2c[nH]c3ccccc23)cc1	491%	?
COc1ccccc1CNc1ccnc(-c2ccc3c(c2)OCO3)n1	?	100µM*
COC(=O)[C@@H]1CCCN1C(=O)c1cnn(-c2ncc3c(n2)-c2ccccc2CCC3)c1C1CC1	-12%	-3%
CO[C@@H]1[C@H](OC(=O)/C=C/C=C/C=C/C=C/C(=O)O)CC[C@]2(CO2)[C@H]1[C@@]1(C)O[C@@H]1CC=C(C)C	-4%	-25%
CC(C)(O)C#Cc1ccc(C(=O)NCCN2Cc3ccccc3OC(c3ccccc3F)C2)o1 (centres undefined)	?	26%
COc1ccccc1CCNc1ncnc2sc(C(=O)N3CCCC3)c(C)c12	-26%	6%
N[C@H](C(=O)O)C(O)C(O)C(O)CO (some centres undefined)	-20%	112µM*
CCCCC/C=C\C/C=C\C/C=C\C/C=C\CCCC(=O)O	?	-17%
CO/N=C(\C(=O)N[C@@H]1C(=O)N2C(C(=O)O)=C(CSc3nc(C)c(CC(=O)O)s3)CS[C@H]12)c1csc(N)n1	18%	-8%
Nc1ncnc2c1nc(Sc1ccc(Cl)cc1)n2[C@H]1OC2COP(=O)(O)O[C@@H]2C1O (some centres undefined)	0.5µM*	0.18µM*
COC(=O)c1c(C)c2c(c(C)c1O)OC(=O)c1c(C)c(Cl)c(O)c(Cl)c1O2	2.5µM*	-23%
COc1ccc(-c2nc3cnc(N(C)C)nc3n(-c3ccccc3)c2=O)cc1	30%	-94%
C(=C\c1ccnc2ccccc12)/c1ccnc2ccccc12	-34%	-90%
COc1cccc(Nc2ncc3nc(-c4cn(C)c5ccccc45)c(=O)n(C[C@H]4CCCO4)c3n2)c1	9%	112µM*
CC1c2ccccc2CN1NC(=O)c1ccc(Cl)c(S(N)(=O)=O)c1 (centres undefined)	-13%	5%
